# Reference: PubChem BioAssay (Tox21)
# “And” between values parts separate entries of the source, which are not always exact repeats. Equal entries are not always repeated. Inconclusive results are not listed. Entries that show only a call come without a potency. Some structures have more than one record in an assay (separate samples or runs), and their calls can disagree. The source made the active and inactive calls. Calls follow the shape of the full dose curve.
# Test: qHTS assay for small molecules that induce genotoxicity in human embryonic kidney cells expressing luciferase-tagged ATAD5 - cell viability (AID 651634); also: nearly all actives have a fitted effect of over 25% in size
# Conditions: HEK293T ATAD5-luc cells viability, CellTiter-Fluor, 15.5 h; series mostly up to 83.3 µM; activity, negative = cytotoxicity: at the top concentration
# Outline: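 Viability read: CellTiter-Fluor fluorescence, 30 min at 37C. Cells: HEK293T, luciferase-tagged ATAD5. Exposure: 15.5 hr, 37C, 5% CO2, compound or DMSO vehicle.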
# Potency is read from the fitted curve at half-maximal effect.
row,Structure (SMILES),Potency
1,CNC(=O)N(C)c1nnc(C(C)(C)C)s1,inactive
2,COP(=O)(OC)OC,inactive
3,CCN(CC)C(=O)SCc1ccc(Cl)cc1,inactive
4,CCN(N=O)C(N)=O,inactive
5,Cc1ccccc1[N+](=O)[O-],inactive
6,Cc1ccc(OP(=O)(Oc2ccc(C)cc2)Oc2ccc(C)cc2)cc1,inactive
7,O=C(O)CC[N+](=O)[O-],inactive
8,CCCCC(CC)COC(=O)c1ccc(C(=O)OCC(CC)CCCC)c(C(=O)OCC(CC)CCCC)c1 (centres undefined),inactive
9,Nn1cnnc1,inactive
10,N[C@@H](Cc1ccc(N(CCCl)CCCl)cc1)C(=O)O,inactive
11,c1nc[nH]n1,inactive
12,CCOP(=S)(OCC)O/N=C(\C#N)c1ccccc1,inactive
13,C[C@]12CCC(=O)C[C@@H]1CC[C@@H]1[C@@H]2CC[C@]2(C)[C@@H](O)CC[C@@H]12,inactive
14,O=c1oc2ccccc2c(O)c1C(CC(O)c1ccc(-c2ccc(Br)cc2)cc1)c1ccccc1 (centres undefined),inactive
15,Nc1ccc(Cl)c(Cl)c1,inactive
16,ClC1C(Cl)C(Cl)C(Cl)C(Cl)C1Cl (centres undefined),inactive
17,CN(C)c1ccc(C(=O)c2ccc(N(C)C)cc2)cc1,inactive
18,CCCCN(CCCC)N=O,inactive

row,Structure (SMILES),Potency
1,OCC(O)CO,inactive
2,S=C1NCCN1,inactive
3,CCOC(=S)S,inactive
4,O=P(Oc1ccccc1)(Oc1ccccc1)Oc1ccccc1,inactive
5,CC(O)CCO (centres undefined),inactive
6,O=P(O)(O)CCCl,inactive
7,c1ccc(NNc2ccccc2)cc1,inactive
8,CC(C)(OOC(C)(C)c1ccccc1)c1ccccc1,inactive
9,CC(C)N(C(=O)SCC(Cl)=C(Cl)Cl)C(C)C,inactive
10,O=[N+]([O-])c1ccc(O)c([N+](=O)[O-])c1,27.4 µM (active) and 27.3 µM (active)
11,O=[N+]([O-])c1cccc2ccccc12,inactive
12,COP(=S)(OC)Oc1cc(Cl)c(Cl)cc1Cl,inactive
13,C=CCc1ccc2c(c1)OCO2,inactive
14,CCN(CC)N=O,inactive
15,C#C[C@]1(O)CC[C@H]2[C@@H]3CCC4=CC(=O)CC[C@]4(C)[C@H]3CC[C@@]21C,inactive
16,c1ccc(P(c2ccccc2)c2ccccc2)cc1,inactive
17,Cc1cc(Cl)ccc1OCCCC(=O)O,inactive

# Test: qHTS assay for small molecule disruptors of the mitochondrial membrane potential - cell viability (AID 720634); also: nearly all actives have a fitted effect of over 20% in size;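 as to activity change, negative = cytotoxicity: human HepG2 liver cancer cells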
# Conditions: HepG2 viability, ATP luminescence (CellTiter-Glo), 1 h; series mostly up to 83.2 µM; activity change, negative = cytotoxicity: at the top concentration
# Outline: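 HepG2, 1 hr compound, 37 C. ATP luminescence via CellTiter-Glo, 30 min RT, same well as m-MPI.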
Structure (SMILES),Potency,"activity change, negative = cytotoxicity"
CNC(=O)N(C)c1nnc(C(C)(C)C)s1,inactive,–
CCC(C)c1cc([N+](=O)[O-])cc([N+](=O)[O-])c1O (centres undefined),inactive and 1.22 µM (active),–
COP(=O)(OC)OC,inactive,–
CCN(CC)C(=O)SCc1ccc(Cl)cc1,–,-19.2% [at 95.3 µM] (inactive)
CCN(N=O)C(N)=O,inactive,–
Cc1ccccc1[N+](=O)[O-],inactive,–
O=C(O)CC[N+](=O)[O-],inactive,–
Nn1cnnc1,inactive,–
N[C@@H](Cc1ccc(N(CCCl)CCCl)cc1)C(=O)O,inactive,–
c1nc[nH]n1,inactive,–
CCOP(=S)(OCC)O/N=C(\C#N)c1ccccc1,inactive and 54.5 µM (active),–
O=c1oc2ccccc2c(O)c1C(CC(O)c1ccc(-c2ccc(Br)cc2)cc1)c1ccccc1 (centres undefined),6.68 µM (active),–
Nc1ccc(Cl)c(Cl)c1,inactive,–
ClC1C(Cl)C(Cl)C(Cl)C(Cl)C1Cl (centres undefined),inactive,–
CCCCN(CCCC)N=O,inactive,–
OCC(O)CO,inactive,–
O=C(Nc1ccc(Br)cc1)c1cc(Br)cc(Br)c1O,inactive,–
CCOC(=S)S,inactive,–
Oc1c(Cl)c(Cl)c(Cl)c(Cl)c1Cl,–,-18.4% (inactive)
O=P(Oc1ccccc1)(Oc1ccccc1)Oc1ccccc1,13.6 µM (active),–
O=P(O)(O)CCCl,inactive,–
CC(C)(OOC(C)(C)c1ccccc1)c1ccccc1,–,-17.3% (inactive)
O=[N+]([O-])c1ccc(O)c([N+](=O)[O-])c1,10.9 µM (active),–
O=[N+]([O-])c1cccc2ccccc12,inactive,–
COP(=S)(OC)Oc1cc(Cl)c(Cl)cc1Cl,inactive,–
C=CCc1ccc2c(c1)OCO2,inactive,–
CCN(CC)N=O,inactive,–
C#C[C@]1(O)CC[C@H]2[C@@H]3CCC4=CC(=O)CC[C@]4(C)[C@H]3CC[C@@]21C,inactive,–
c1ccc(P(c2ccccc2)c2ccccc2)cc1,inactive,–
